Results on 7 molecules are retold here after PubChem BioAssay (Tox21).

“And” between values parts separate entries of the source, which are not always exact repeats. Equal entries are not always repeated. Records with an inconclusive call do not appear. More than one record can exist for a structure, and the calls need not agree. The source made the active and inactive calls. Unless noted, the call rests on the fitted dose curve; in most records, active means well fitted curve in the direction sought with a large enough effect in the repeat runs; inconclusive means weak or mixed curves; inactive means no such curve, though single readings can be large; an effect the other way counts as inactive or inconclusive.

Assay [1] in a line: qHTS assay to identify small molecule antagonists of the estrogen related receptor (ERR) signaling pathway from Tox21 library - cell viability counter screen (AID 1224834). Further: nearly all actives have a fitted effect of over 30% in size. Further: potency means the concentration at half of the fitted maximal effect. A digest of the protocol: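 Fluorescence from CellTiter-Fluor gives the viability read-out, taken 30 min after reagent addition. Before that, ERR cells seeded 6 h earlier were incubated with compounds for 17.5 h at 37 C.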

Assay [2] deals with Luciferin 4-monooxygenase (Photinus pyralis) (UniProt P08659). Briefly: qHTS assay to identify small molecule inhibitors of firefly luciferase (AID 1224835). Further: nearly all actives have a fitted effect of over 25% in size. Further: potency means the concentration at half of the fitted maximal effect. A digest of the protocol: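 Quantitative HTS format; KM concentrations of both substrates. Purified P. pyralis FLuc activity quantified from luminescence images.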
A short description of assay [3]: qHTS assay to identify small molecule agonists of the constitutive androstane receptor (CAR) signaling pathway - cell viability counter screen (AID 1224836). Further: nearly all actives have a fitted effect of over 45% in size. Further: potency means the concentration at half of the fitted maximal effect. In outline:
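Cell viability multiplexed with the CAR agonist screen: CellTiter-Fluor fluorescence after 23 hr at 37 C. HepG2-CYP2B6-hCAR cells got compounds at 15 concentrations with PK11195 at 0.75 uM final.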

Assay [4] is described as follows: qHTS assay to identify small molecule antagonists of the constitutive androstane receptor (CAR) signaling pathway - cell viability counter screen (AID 1224837). Further: nearly all actives have a fitted effect of over 45% in size. Further: potency means the concentration at half of the fitted maximal effect. In outline: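 HepG2-CYP2B6-hCAR cells, 2500/well, 4 hr pre-incubation; compound titration, 15 conc.; CITCO 50 nM final; 23 hr, 37 C/5% CO2; CellTiter-Fluor, fluorescence intensity.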
In assay [5] the target is Nuclear receptor subfamily 1 group I member 3 (Homo sapiens) (UniProt Q14994). Briefly: qHTS assay to identify small molecule antagonists of the constitutive androstane receptor (CAR) signaling pathway (AID 1224838).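 Further: HepG2 cells stably expressing hCAR with CYP2B6 luciferase reporter stimulated by CITCO; nearly all actives have a fitted effect of over 40% in size.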 Further: potency means the concentration at half of the fitted maximal effect. A digest of the protocol: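 HepG2-CYP2B6-hCAR cells; 4 h pre-incubation; cpd (15 conc) + CITCO 50 nM final; 24 h, 37 C/5% CO2; ONE-Glo, luminescence.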
The target is the same in assay [6]. Briefly: qHTS assay to identify small molecule agonists of the constitutive androstane receptor (CAR) signaling pathway (AID 1224839). Further: nearly all actives have a fitted effect of over 15% in size. Further: potency means the concentration at half of the fitted maximal effect.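 On activation: HepG2 cells stably carrying human CAR and a CYP2B6 luciferase reporter.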 In outline: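 Luminescent ONE-Glo read-out after 24 hr, 37 C exposure of double-stable HepG2-CYP2B6-hCAR reporter cells to a 15-point compound series, in the presence of 0.75 uM PK11195 (final).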
The nature of assay [7]: qHTS assay to identify small molecule antagonists of the estrogen related receptor signaling pathway with the pleiotropic PPARgamma coactivator (PGC) from Tox21 10K library - cell viability counter screen (AID 1224840; active means well fitted cell-killing curve with a large enough effect in the repeat runs, not every such curve was filed as active; further: nearly all actives have a fitted effect of over 40% in size; further: potency means the concentration at half of the fitted maximal effect). A digest of the protocol: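 PGC/ERR cells, 2,000/well; 6 h pre-incubation 37 C/5% CO2; cpd in DMSO via pin tool; 17.5 h 37 C; CellTiter-Fluor, 30 min; fluorescence.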

Assay [8] is described as follows: qHTS assay to identify small molecule antagonists of the estrogen related receptor signaling pathway with the pleiotropic PPARgamma coactivator (PGC) from Tox21 10K library (AID 1224841; call rule not given here; further: actives are mostly falling curves and most rising ones were filed inactive; nearly all actives have a fitted effect of over 50% in size; further: potency means the concentration at half of the fitted maximal effect). In outline:
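PGC/ERR cell line, 2,000 cells/well; 6 h pre-incubation 37 C/5% CO2; compounds (DMSO) pinned in; 18 h, 37 C; One-Glo, 30 min RT; luminescence.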

Assay [9] concerns the target Thyrotropin receptor (Homo sapiens) (UniProt P16473). Briefly: qHTS assay to identify small molecule agonists of the thyroid stimulating hormone receptor (TSHR) signaling pathway (AID 1224843; calls by dose curve; further: nearly all actives have a fitted effect of over 45% in size). In outline:
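Cell line HEK293 with TSHR; density 800/well. Exposure 30 min RT. Readout HTRF cAMP (cAMP-d2/anti-cAMP-cryptate), 1 h RT before reading.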

A short description of assay [10]: qHTS assay to identify small molecule agonists of the hypoxia (HIF-1) signaling pathway - cell viability counter screen (AID 1224844; calls by dose curve; further: nearly all actives have a fitted effect of over 50% in size; further: potency means the concentration at half of the fitted maximal effect). A digest of the protocol:
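ME-180 HRE-bla cells, 2,000/well, 0.5% dialyzed FBS; 5 hr settle, 17 hr compound at 37C/5% CO2; CCF4-AM reporter read first, then CellTiter-Glo luminescence after 30 min RT.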

Assay [11] in a line: qHTS assay to identify small molecule agonists of H2AX (AID 1224845; active means well fitted activation curve with a large enough effect in the signal ratio in the repeat runs, not every such curve was filed as active; the % refers to the signal ratio). A digest of the protocol:
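Wild-type CHO-K1 cells plated overnight, then exposed 3 hr at 37C to compounds at 15 concentrations (0.76% DMSO). Lysed, then HTRF anti-pH2AX(S139)-cryptate/anti-H2AX-d2 detection after 24 hr at room temperature; emissions 665 and 620 nm.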

A short description of assay [12]: qHTS assay to identify small molecule agonists of the hypoxia (HIF-1) signaling pathway (AID 1224846; active means well fitted activation curve with a large enough effect in the signal ratio in the repeat runs, not every such curve was filed as active; the % refers to the signal ratio). In outline: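 Cell line: CellSensor HRE-bla ME-180; 2,000 cells/well; 0.5% dialyzed FBS; 5 h preincubation; DMSO compound pin transfer; 17 h, 37C, 5% CO2; CCF4-AM added; bla FRET signal scored for activation.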
Assay [13] in a line: qHTS assay to identify small molecule antagonists of the estrogen related receptor (ERR) signaling pathway from Tox21 library (AID 1224848). Further: nearly all actives have a fitted effect of over 50% in size. Further: potency means the concentration at half of the fitted maximal effect. A digest of the protocol:
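Screening used an ERR reporter line supplied by NTP, exposed for 18 h at 37 C to library compounds delivered in DMSO. Signal was luciferase luminescence developed with ONE-Glo at room temperature for 30 min.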

Assay [14] in a line: qHTS assay to identify small molecule agonists of the estrogen related receptor (ERR) signaling pathway from Tox21 library (AID 1224849; calls by dose curve; further: nearly all actives have a fitted effect of over 15% in size). The settings on record: ERR reporter cell line, ONE-Glo luciferase, 18 h. A digest of the protocol:
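ERR cells, 6 h pre-incubation 37 C/5% CO2; cpd in DMSO pinned; 18 h 37 C; ONE-Glo added, 30 min RT; luminescence read. Agonist mode, qHTS.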

Assay [15] can be described thus: qHTS RealTime-Glo MT Cell Viability Assay in HepG2 cells - 24 hour (AID 1224867). Further: nearly all actives have a fitted effect of over 50% in size. Further: potency means the concentration at half of the fitted maximal effect. A digest of the protocol: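 Tox21 10K library screened in qHTS format on HepG2 cells carrying RealTime-Glo reagents. Compounds were added after a 5 h preincubation, and the luminescent signal from continuous culture was measured repeatedly during 40 h treatment.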
The nature of assay [16]: qHTS RealTime-Glo MT Cell Viability Assay in HEK293 cells - 32 hour (AID 1224868). Further: nearly all actives have a fitted effect of over 50% in size. Further: potency means the concentration at half of the fitted maximal effect. A digest of the protocol:
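Luminescence generated by NanoLuc from substrate produced by living HEK293 cells served as the viability signal. Each value reflects the reading at its stated time point during continuous 40 h compound exposure at 37 C.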

Assay [17] is described as follows: A CellTox Green Cytotoxicity Assay to monitor cytotoxicity in HEK293 cells - 0 hour (AID 1224869). Further: nearly all actives have a fitted effect of over 50% in size. In outline: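 Nonlytic real-time cytotoxicity: HEK293 + CellTox Green reagent plated, 5 h preincubation, pintool compound addition (23 nL in DMSO), 37 C for 40 h, fluorescence measured at successive time points.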
The nature of assay [18]: qHTS RealTime-Glo MT Cell Viability Assay in HepG2 cells - 40 hour (AID 1224870). Further: nearly all actives have a fitted effect of over 50% in size. Further: potency means the concentration at half of the fitted maximal effect. In outline: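 HepG2 cells mixed with RealTime-Glo MT reagents (NanoLuc plus cell-permeant prosubstrate) were seeded at 600 cells/well, incubated 5 h at 37 C/5% CO2, then pinned with compounds in DMSO; nonlytic luminescence tracked viability during 40 h treatment.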
A short description of assay [19]: qHTS assay to identify small molecule agonists of the estrogen related receptor signaling pathway with the pleiotropic PPARgamma coactivator (PGC) from Tox21 10K library (AID 1224842). Further: nearly all actives have a fitted effect of over 15% in size. In outline: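 PGC/ERR reporter cells (NTP line) were seeded 2,000 per well, rested 6 h at 37 C/5% CO2, then pin-dosed with compounds in DMSO for 18 h at 37 C; luciferase read by One-Glo luminescence after 30 min at room temperature.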

Assay [20] is described as follows: qHTS assay to identify small molecule agonists of H2AX - cell viability counter screen (AID 1224847; calls by dose curve; further: nearly all actives have a fitted effect of over 30% in size; further: potency means the concentration at half of the fitted maximal effect). A digest of the protocol: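 Counter-screen for viability: CellTiter-Glo ATP luminescence read after 3 h compound treatment (15-point titration, 0.76% DMSO final) of CHO-K1 cells at 37C, with 30 min room-temperature reagent incubation.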
On the % scale 0 is the no-effect control and ±100 the full control effect.

Sequence of Nuclear receptor subfamily 1 group I member 3 (Homo sapiens) (Q14994 whole entry, looked up): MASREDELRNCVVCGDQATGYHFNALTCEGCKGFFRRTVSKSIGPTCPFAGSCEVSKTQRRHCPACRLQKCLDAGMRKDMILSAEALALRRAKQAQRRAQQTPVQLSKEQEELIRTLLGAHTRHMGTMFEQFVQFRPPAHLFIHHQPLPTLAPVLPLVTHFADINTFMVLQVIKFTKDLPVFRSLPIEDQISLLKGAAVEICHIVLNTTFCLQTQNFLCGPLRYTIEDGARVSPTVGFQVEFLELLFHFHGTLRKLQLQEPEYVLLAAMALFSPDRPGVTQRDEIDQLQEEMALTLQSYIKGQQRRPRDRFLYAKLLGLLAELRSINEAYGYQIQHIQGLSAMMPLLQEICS
Sequence of Luciferin 4-monooxygenase (Photinus pyralis) (P08659 whole entry, looked up): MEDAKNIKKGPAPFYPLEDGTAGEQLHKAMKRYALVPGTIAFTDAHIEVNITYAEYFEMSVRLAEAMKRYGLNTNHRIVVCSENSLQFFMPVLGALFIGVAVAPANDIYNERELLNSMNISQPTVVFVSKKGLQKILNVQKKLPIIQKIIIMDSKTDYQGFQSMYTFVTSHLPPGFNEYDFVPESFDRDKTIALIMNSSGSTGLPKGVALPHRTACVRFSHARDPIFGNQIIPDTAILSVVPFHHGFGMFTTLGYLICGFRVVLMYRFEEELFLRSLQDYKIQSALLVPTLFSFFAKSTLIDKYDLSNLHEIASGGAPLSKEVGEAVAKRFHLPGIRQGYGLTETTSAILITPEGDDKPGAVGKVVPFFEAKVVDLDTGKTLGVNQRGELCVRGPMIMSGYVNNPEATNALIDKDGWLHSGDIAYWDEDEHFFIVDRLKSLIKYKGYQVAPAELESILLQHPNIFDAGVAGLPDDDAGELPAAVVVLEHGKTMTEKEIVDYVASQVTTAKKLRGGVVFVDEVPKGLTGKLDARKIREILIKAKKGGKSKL
Sequence of Thyrotropin receptor (Homo sapiens) (P16473 whole entry, looked up): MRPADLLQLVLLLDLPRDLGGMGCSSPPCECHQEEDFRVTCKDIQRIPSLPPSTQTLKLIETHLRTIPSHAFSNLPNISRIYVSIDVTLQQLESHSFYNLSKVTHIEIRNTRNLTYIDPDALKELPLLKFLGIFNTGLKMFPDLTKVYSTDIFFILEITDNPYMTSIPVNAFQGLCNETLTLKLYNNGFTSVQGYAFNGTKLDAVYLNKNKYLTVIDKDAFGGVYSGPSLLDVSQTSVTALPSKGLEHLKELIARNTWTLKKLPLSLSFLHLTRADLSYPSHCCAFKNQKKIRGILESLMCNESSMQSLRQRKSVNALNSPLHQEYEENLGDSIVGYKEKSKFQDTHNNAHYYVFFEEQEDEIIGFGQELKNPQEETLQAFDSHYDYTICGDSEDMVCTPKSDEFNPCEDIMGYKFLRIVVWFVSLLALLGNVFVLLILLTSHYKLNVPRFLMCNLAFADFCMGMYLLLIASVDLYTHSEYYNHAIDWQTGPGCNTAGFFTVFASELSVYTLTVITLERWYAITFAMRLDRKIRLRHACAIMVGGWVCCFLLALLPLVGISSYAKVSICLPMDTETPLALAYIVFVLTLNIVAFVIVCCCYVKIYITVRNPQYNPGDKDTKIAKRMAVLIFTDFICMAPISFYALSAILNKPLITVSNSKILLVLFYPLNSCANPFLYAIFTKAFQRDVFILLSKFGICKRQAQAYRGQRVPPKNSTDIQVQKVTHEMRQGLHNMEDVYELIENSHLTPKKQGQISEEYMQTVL

Turning to `CC/C=C\CCCCCO`, the Potency result in assay [1], in assay [2], in assay [3], in assay [4], in assay [5] and in assay [6] was “inactive” in each case. In addition, the Potency entry in [7], in [8], in assay [9], in assay [10], in assay [11] and in assay [12] was “inactive” each time. In addition, the Potency entry in [13], in assay [15], in [16], in [17] and in assay [18] was “inactive” in each case. Further, in assay [14] (at 92.4 µM (top of the series)), the activity change, positive = activation is 4.13% (inactive).
`O=C(O)c1cc(O)c2ccccc2c1O`: the Potency in assay [1] was 27.3 µM (active); in assay [2] it was 31.7 µM (active); in [3] it was 21.7 µM (active); in [4] it was 24.3 µM (active); in [5], 38.6 µM (active); in assay [6] it was 1.54 µM (active). For the same molecule, the Potency in assay [7] was 30.6 µM (active); in assay [10] it was 11 µM (active); in assay [20] it was 50.5 µM (active); in assay [13] it was 61.1 µM (active); in assay [15] it was 19.5 µM (active); in assay [16], 43.6 µM (active). Also, the Potency in assay [18] is 21.9 µM (active). The Potency entry in [19] and in [17] was “inactive” in each case. Also, in assay [14] (at 92.4 µM (top of the series)), the activity change, positive = activation was -58.1% (inactive).
In the case of `CCCCCCOC(=O)C(C)CC` (stereo unspecified), the Potency entry in assay [1], in assay [2], in assay [3], in assay [4], in [5] and in assay [6] was “inactive” throughout. Moreover, the Potency result in assay [7], in assay [8], in assay [19], in assay [9], in assay [10] and in assay [11] was “inactive” each time. The Potency result in [12], in assay [20], in [13], in assay [15], in [16] and in assay [17] was “inactive” throughout. The Potency entry in assay [18] is “inactive”. For the same molecule, the activity change, positive = activation in assay [14] (at 92.4 µM (top of the series)) was 0.0288% (inactive).
As for `CCc1cccc(CC)c1NC(=O)CN(CC(=O)O)CC(=O)O`, the Potency result in [1], in assay [2], in [3], in assay [4], in assay [5] and in assay [6] was “inactive” throughout. For the same molecule, the Potency entry in assay [7], in [9], in assay [10], in assay [11], in assay [12] and in assay [20] was “inactive” each time. In addition, the Potency entry in assay [15], in assay [16], in assay [17] and in [18] was “inactive” each time.
In the case of `CC(C)CCCCCOC(=O)CCS`, the Potency entry in [1], in [2], in assay [3], in [4], in assay [5] and in assay [6] was “inactive” throughout. The Potency result in assay [7], in [8], in assay [19], in assay [9], in [11] and in assay [12] was “inactive” throughout. Besides, the Potency entry in assay [20], in [13], in assay [15], in [16] and in assay [18] was “inactive” each time. The activity change, positive = activation in assay [14] (at 92.4 µM (top of the series)) was 3.69% (inactive).
As to `C=C(CC)C(=O)c1ccc(OCC(=O)O)c(Cl)c1Cl`, the Potency result in assay [1], in assay [3], in assay [4], in assay [5], in assay [7] and in [19] was “inactive” in each case. In addition, the Potency entry in assay [9], in [11], in assay [15], in [16], in [17] and in [18] was “inactive” in each case. For the same molecule, the Potency is 79.1 µM (active) and inactive in assay [2]; 3.35 µM (active) in assay [6]; 30.4 µM (active) and 29.8 µM (active) in assay [8]; 19.4 µM (active) and 21.3 µM (active) in assay [10]; 68.1 µM (active) in [13]. Moreover, the figures for the activity change, positive = activation in [14] (at 42.5 µM (top of the series)) and in assay [14] (at 92.4 µM (top of the series)) were -17.8% (inactive) and -55% (inactive), respectively.
As for `CCOC(=O)NNc1ccc(N(CC)CC(C)O)nn1` (stereo unspecified), the Potency entry in assay [1], in assay [2], in [3], in assay [4], in [5] and in assay [6] was “inactive” throughout. Besides, the Potency result in [7], in [8], in [19], in [9], in assay [10] and in assay [12] was “inactive” throughout. The Potency entry in [20], in [13], in assay [15], in [16], in assay [17] and in [18] was “inactive” throughout. Besides, the activity change, positive = activation in [14] (at 42.5 µM (top of the series)) was 0.457% (inactive).
